Hit rate of the full screen: of about 420,000 compounds, about 64,000 (15%) were called active. About 27% were inconclusive and are not listed. Calls come from the whole dose curve; as a rule, active = well fitted inhibition curve with a large enough effect; inconclusive = small, poorly fitted or top-dose-only effect; inactive = flat fitted curve, though single readings scatter. Only a sample is shown.
% is set by controls: 0 for no effect and ±100 for the full control effect; potency is the fitted concentration of half-maximal effect.

This assay can be described thus: qHTS for Inhibitors of human tyrosyl-DNA phosphodiesterase 1 (TDP1): qHTS in cells in absence of CPT. Note: nearly all actives have a fitted effect of over 55% in size. Conditions: DT40 Tdp1-/- hTDP1 cells, no CPT, ATP luminescence, 48 h; activity change, negative = growth inhibition: at 46.2 µM (top of the series). The gist of the method:
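Growth of hTDP1-complemented DT40 Tdp1-knockout cells is measured by ATP luminescence after at least 48 hr compound exposure at 37 °C, with DMSO substituting for the 20 nM CPT used in the parallel screen.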
(In general: In qHTS, concentration-response curves come from the screen itself.)
As to `CCN(CC)CCCN=Cc1c(O)n(-c2ccc(C)cc2)c(=O)c2ccccc12`, the “activity change, negative = growth inhibition” value is -22.5% (inactive).

As for `COc1ccc2c(C)c(CCC(=O)NC3CC3)c(=O)oc2c1C`, the Potency is 16.4 µM (active).

As for `Cc1ccc(S(=O)(=O)Cc2cc(-c3ccc(Cl)cc3)no2)cc1`, the “activity change, negative = growth inhibition” value was -6.77% (inactive).

`Cc1cc(Nc2ccc(C(=O)N3CCCCC3)cc2)c2cccc(C)c2n1`: the “activity change, negative = growth inhibition” value was -23.9% (inactive).

Consider `Cc1csc(SCC(=O)Nc2ccc(C)c(S(=O)(=O)N(C)C)c2)n1`, for which the Potency is 18.4 µM (active).

Take `COc1cc(C(c2c(NC(=O)c3ccco3)sc(C)c2C)N2CCOCC2)cc(OC)c1OC` (stereo not given): the Potency was 29.1 µM (active).

For `O=C(NCCN1CCCC(O)C1)c1cc(COc2c(F)cccc2F)on1` (stereo not given), the “activity change, negative = growth inhibition” value is 26.9% (inactive).

On to `O=C(CSc1nc2c(c(=O)[nH]1)CN(Cc1ccc(F)cc1)CC2)Nc1ccccc1Cl`, for which the “activity change, negative = growth inhibition” value is 0.998% (inactive).

Consider `CCCc1cc(=O)oc2c(C)c(OCC(=O)N3CCC(C(=O)O)CC3)ccc12`, for which the “activity change, negative = growth inhibition” value was -2.38% (inactive).

Regarding `Cc1onc(-c2ccccc2)c1C(=O)N1CCN(S(=O)(=O)c2ccccc2C(F)(F)F)CC1`, the “activity change, negative = growth inhibition” value was -6.01% (inactive).

Consider `COc1ccc(CN2CCC(n3nccc3NC(=O)CCCc3ccccc3)CC2)cc1C`, for which the Potency is 29.1 µM (active).

As for `COc1ccc(CCNC(=O)c2ccccc2-c2ccccc2C(=O)O)cc1OC`, the “activity change, negative = growth inhibition” value is -10.3% (inactive).

For the molecule `Cc1ccsc1C(=O)OCC(=O)NCCc1ccccc1`, the “activity change, negative = growth inhibition” value was 1.34% (inactive).

In the case of `O=C(CCS(=O)(=O)Cc1ccccc1F)NCCCN1CCCCC1`, the “activity change, negative = growth inhibition” value is -11.3% (inactive).

Regarding `CC(=O)c1ccc(NC(=O)CSc2nnc(NC(=O)Nc3ccccc3)s2)cc1`, the “activity change, negative = growth inhibition” value is -28.6% (inactive).

In the case of `O=C(Nc1cccnc1Oc1ncnc2cc(Cl)ccc12)c1ccc(F)cc1`, the “activity change, negative = growth inhibition” value is 1.07% (inactive).

As for `CCSc1nnc(NC(=O)c2cc(=O)c3cc(C)c(C)cc3o2)s1`, the “activity change, negative = growth inhibition” value was -14.3% (inactive).

Regarding `Cc1cccc(OCC(=O)Nc2ccc(NC(=O)c3ccco3)c(C)c2)c1`, the Potency is 16.4 µM (active).

On to `CCOC(=O)c1c(C)[nH]c(C)c1S(=O)(=O)N1CCCC(C(=O)NCc2ccccc2Cl)C1` (stereo not given), for which the “activity change, negative = growth inhibition” value is -27.1% (inactive).

With `Cc1c(NC(=O)c2c([N+](=O)[O-])cnn2C)c(=O)n(-c2ccccc2)n1C`, the “activity change, negative = growth inhibition” value is 5.36% (inactive).

Take `CCOc1ccc(NC(=O)CSc2nncn2C)cc1`: the “activity change, negative = growth inhibition” value was -14.2% (inactive).

On to `Cc1ccc(N(C(=O)c2snc(C(N)=O)c2N)C(C(=O)NCC2CCCO2)c2c[nH]c3ccccc23)cc1` (stereo not given), for which the Potency was 4.11 µM (active).

For `Cc1ccc(Cn2cc(C(=O)NN)c(=O)c3ccc(F)cc32)cc1`, the “activity change, negative = growth inhibition” value was -13.2% (inactive).

On to `Cn1nc(-c2ccc(Cl)cc2)c2cc(C(=O)NCc3ccco3)sc21`, for which the Potency was 20.6 µM (active).

Regarding `CN1CCCC1CCO[C@@](C)(c1ccccc1)c1ccc(Cl)cc1` (stereo not given in full), the Potency is 14.6 µM (active).

In the case of `Cc1cc(C)cc(N(CCC#N)C(=O)CN2C(=O)NC3(CCCC3)C2=O)c1`, the “activity change, negative = growth inhibition” value is -12.4% (inactive).

On to `Cc1cccc(NC(=O)C(C)SCc2ccccc2)c1` (stereo not given), for which the “activity change, negative = growth inhibition” value is -1.64% (inactive).

Take `O=C(Nc1cccc(C(F)(F)F)c1)c1ccc(N2CCNCC2)c([N+](=O)[O-])c1`: the Potency is 18.4 µM (active).

Consider `N=C1C(c2nc3ccccc3[nH]2)=C(O)CN1NC(=O)c1c[nH]c2ccccc12`, for which the “activity change, negative = growth inhibition” value was -18.9% (inactive).

For the molecule `Cc1nnc(SCC(=O)NCc2ccccc2)s1`, the “activity change, negative = growth inhibition” value was 2.12% (inactive).

As to `Cc1ccc(C)c(NC(=O)C2Cc3ccccc3CN2C(=O)OCc2ccccc2)c1` (stereo not given), the Potency was 20.6 µM (active).

`COc1cc([N+](=O)[O-])ccc1NC(=S)N1CCN(c2ccccn2)CC1`: the “activity change, negative = growth inhibition” value is -15.4% (inactive).

Turning to `C/C(=N/NC(=O)c1cc(Cl)ccc1O)C12CC3CC(CC(C3)C1)C2`, the “activity change, negative = growth inhibition” value was -1.21% (inactive).

`COc1ccc(-n2ccn(CC(=O)Nc3ccc(C)c(C)c3)c(=O)c2=O)cc1OC`: the “activity change, negative = growth inhibition” value was 8.27% (inactive).

`Cn1c(=O)n(C)c2cc(/C=N/NC(=O)c3cccc(Br)c3)ccc21`: the “activity change, negative = growth inhibition” value was -24.1% (inactive).

In the case of `O=C(OCc1cn(-c2ccc(Cl)c(Cl)c2)nn1)c1ccccc1Cl`, the “activity change, negative = growth inhibition” value was -0.626% (inactive).

As for `CCOc1ccc(/C(O)=C2/C(=O)C(=O)N(Cc3cccnc3)C2c2ccc(N(C)C)cc2)c(C)c1` (stereo not given), the “activity change, negative = growth inhibition” value was 0.155% (inactive).

Regarding `Nc1ccc(Cl)c(S(=O)(=O)Nc2ccccc2Cl)c1`, the “activity change, negative = growth inhibition” value was -16.2% (inactive).

Regarding `O=C(CCC(=O)c1cccs1)NCc1ccccc1`, the “activity change, negative = growth inhibition” value is -14.2% (inactive).

In the case of `Cc1[nH]c2ccccc2c1C(=O)CN1CCCC(C)C1` (stereo not given), the “activity change, negative = growth inhibition” value was -28.9% (inactive).

With `Cc1ccc(NS(=O)(=O)c2ccc(C(=O)NCCCN3CCOCC3)cc2)cc1`, the “activity change, negative = growth inhibition” value is -3.36% (inactive).

Turning to `CN1CCN(c2ccc(NC(=O)c3ccc4c(c3)OCCO4)cc2Cl)CC1`, the “activity change, negative = growth inhibition” value was -17.4% (inactive).

Take `CCCCCN(C(=O)NC(=O)Nc1ccccc1OC)S(C)(=O)=O`: the “activity change, negative = growth inhibition” value is -17.8% (inactive).

With `CN(C)c1ncc2nc(-c3ccc(F)cc3)c(=O)n(Cc3ccc(F)cc3)c2n1`, the “activity change, negative = growth inhibition” value was 15.1% (inactive).

For `CC(C)CC(N=C1NC(C)(C)Cc2ccccc21)C(=O)O` (stereo not given), the “activity change, negative = growth inhibition” value was 0.347% (inactive).

For the molecule `O=C(Nc1ccc(NC(=O)c2ccc3c(c2)OCO3)cc1)c1cccc(Cl)c1`, the “activity change, negative = growth inhibition” value was 4.72% (inactive).

Regarding `COc1ccc(-n2c(C)cc(C(=O)CSc3nnc(-c4cccs4)o3)c2C)cc1`, the Potency is 16.4 µM (active).

In the case of `C#CCOCCOCCOCCNc1nc(N2CCN(C(=O)Cn3cc(CCO)nn3)CC2)nc(N2CCN(C(=O)[C@H](CCCCN)n3cc(CCCC)nn3)CC2)n1`, the “activity change, negative = growth inhibition” value is -0.177% (inactive).

Take `O=C(O)/C=C\C(=O)Nc1ccc(OCc2ccccc2)cc1`: the “activity change, negative = growth inhibition” value is 3.99% (inactive).

Take `COc1ccc(NC(=O)CCCN2C(=O)CCn3nc(-c4cn(C)c5ccccc45)cc32)cc1OC`: the Potency is 23.1 µM (active).

As to `COC(=O)c1ccc(S(=O)(=O)c2ccc(C(=O)OC)s2)s1`, the “activity change, negative = growth inhibition” value is 0.0322% (inactive).

`CC(=O)c1ccc(OCCN2CCOCC2)cc1`: the “activity change, negative = growth inhibition” value was -1.61% (inactive).

`Cc1cc(C2=NNC(=Nc3ccc(S(=O)(=O)N4CCOCC4)cc3)SC2)c(C)n1CC1CCCO1` (stereo not given): the Potency is 2.91 µM (active).

Turning to `Cc1ccc([C@@H]2CC(=O)[C@@H]3CN(S(=O)(=O)c4ccc(C)cc4)[C@H](c4ccccc4F)C[C@@H]3N2S(=O)(=O)c2ccc(Cl)cc2)cc1`, the “activity change, negative = growth inhibition” value is -6.21% (inactive).

Turning to `O=C(c1cn2ccccc2n1)N1CCc2c([nH]c3ccccc23)C1c1ccccn1` (stereo not given), the Potency result was “inactive”.

In the case of `CCCCNC(=O)C(C)N(CCN(C)C)C(=O)CCCCCN1C(=O)NC(c2ccc(Cl)cc2)C(C(=O)OCc2ccccc2)=C1C` (stereo not given), the Potency was 16.4 µM (active).

Regarding `Nc1ccn(C2CC(O)C(CO)O2)c(=O)n1` (stereo not given), the “activity change, negative = growth inhibition” value is -4.34% (inactive).

`COc1ccccc1NS(=O)(=O)N(C)C`: the “activity change, negative = growth inhibition” value was -6.71% (inactive).

Take `C=CCn1c(COc2ccccc2C)nnc1SCC(=O)O`: the “activity change, negative = growth inhibition” value is 2.03% (inactive).

Regarding `CCOCCCNC(=O)C(NC(=O)Cc1c[nH]c2ccccc12)c1ccc(OC)cc1` (stereo not given), the “activity change, negative = growth inhibition” value is -15% (inactive).

For the molecule `N#Cc1ccc(CSc2nnc3ccccn23)cc1`, the “activity change, negative = growth inhibition” value was -2.49% (inactive).

In the case of `COc1cc2[nH]c(=S)n(Cc3ccc(C)o3)c(=O)c2cc1OC`, the “activity change, negative = growth inhibition” value was -18.2% (inactive).

With `Cc1cc(C)c(C#N)c(SCS(=O)c2ccc(C(C)(C)C)cc2)n1` (stereo not given), the “activity change, negative = growth inhibition” value is -24.8% (inactive).

Turning to `CCOc1c(CNCc2ccc(C(=O)O)cc2)cccc1OC`, the “activity change, negative = growth inhibition” value was -12.9% (inactive).

As to `CN(CC(O)COc1ccc(S(=O)(=O)N2CCOCC2)cc1Cl)C1CCCCC1` (stereo not given), the “activity change, negative = growth inhibition” value is -2.06% (inactive).

On to `Cc1nn(-c2ccc(N3CCCCC3)nn2)c(C)c1CCC(=O)NCc1ccccc1F`, for which the “activity change, negative = growth inhibition” value is -9.4% (inactive).

As to `Cc1cc(C)cc(OCC(=O)NNC(=O)CCN2C(=O)c3ccccc3C2=O)c1`, the “activity change, negative = growth inhibition” value is -13.1% (inactive).

As for `Cc1ccc(NC(=O)c2cn3c4c(ccc(Cl)c4c2=O)OC(C)C3)cc1C` (stereo not given), the “activity change, negative = growth inhibition” value is -2.41% (inactive).

Take `CCOC(=O)Cc1csc(SCC(=O)Nc2ccc(C)cc2F)n1`: the Potency is 14.6 µM (active).

As to `Cn1c(SCC(=O)Nc2cccc(O)c2)nnc1-c1ccc(S(=O)(=O)N2CCOCC2)cc1`, the “activity change, negative = growth inhibition” value was -22.6% (inactive).

Values taken from PubChem BioAssay AID686978 (National Center for Advancing Translational Sciences (NCATS), 2013).
